# From PubChem BioAssay
# SMARCA2 act: SMARCA2 function activation, primary screen; 1% of 370,000 active; AID 652017; activation, % at 9.1 µM; MG213 cells, MMTV-luciferase reporter, dexamethasone, overnight; in the data active means activation above about 7.8%;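 further: 0% = vehicle wells and 100% = reference activator wells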
# GRIN3A LBD mod: modulators (binders) of human NR3A ligand-binding domain. NR3A LBD differential scanning fluorimetry, Tm shift; 0% = protein alone, 100% = glycine-bound protein. Tm shift relative to glycine control, % at 25 µM. 2.5% of 340,000 active. AID 1259313;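 active means melting temperature shift of at least 10% of the positive control shift, at one fixed dose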
# SKN-1 block: C. elegans SKN-1 inhibition; C. elegans VP596 Pgst-4::GFP/RFP ratio, acrylamide-induced, 24 h; 0.49% of 360,000 active; AID 624304; inhibition, % at 21.8 µM;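 active means interference check ratio from 0.5 to 1.5 plus GFP to RFP signal ratio inhibition reaching or exceeding a fixed threshold, cut at about 30% in these data, passing the limit was not always enough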
# esBAF inh: blocks esBAF chromatin remodeling in mouse ES cells. Bmi1-luciferase knock-in reporter, 24 h; 100% = twice the neutral-well signal. reporter increase, % at 12.5 µM. 2% of 350,000 active; in the data active means activation above about 40%;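 further: 0% = median of the plate's neutral control wells and 100% = double that signal; a rise in the Bmi1 reporter signal indicates esBAF inhibition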
# NadD block: inhibitors of Staphylococcus aureus NadD; purified NadD enzyme, colorimetric absorbance read-out; 0.78% of 360,000 active; inhibition, % at 20 µM; in the data active means inhibition above about 26%
# Vif inh: inhibitors of HIV Vif | HEK293T cells, Vif self-association by quenched fluorescence, imaging, 24 h | inhibition, % at 7.49 µM | 0.35% of 340,000 active; in the data active means inhibition above about 50%, passing the limit was not always enough
# NadD inh conf: confirmation of Staphylococcus aureus NadD inhibitors; shares compounds with NadD block; 13% of 2,000 active; purified S. aureus NadD, colorimetric enzyme assay; inhibition, % at 20 µM; in the data active means inhibition mostly above about 42%, no sharp cut-off; inactive means mostly below about 42%
# Starred values were filed as active, the others as inactive; / = no result given. Hits are enriched below; roughly 5.2% of the tested compounds scored in any of these assays.
SMILES,SMARCA2 act,GRIN3A LBD mod,SKN-1 block,esBAF inh,NadD block,Vif inh,NadD inh conf
CN1CCN(C(=O)C[C@H]2CC[C@@H]3[C@H](COC[C@@H](O)CN3C(=O)C3CC3)O2)CC1,/,/,/,-1.3,/,/,/
Cc1ccc(-c2[nH]c3cc(C(=O)NCCCn4ccnc4)ccc3c(=O)c2O)cc1,-0.1,-0.9,2.5,-7.7,54.4*,12.1,19.1
O=C(N/N=C/c1ccc2c(c1)OCO2)/C(=C/c1ccc2c(c1)OCO2)NC(=O)c1ccccc1,-0.7,0.7,0.3,2.6,18.5,-5.6,/
Cn1c(=O)n(Cc2ccccc2Cl)c(=O)c2c1[nH]c(=S)n2C,3.7,1.6,4.3,-5.7,39.1*,0.5,32.5
O=C(c1ccc(-c2nnc(Nc3cccc(Cl)c3)c3ccccc23)cc1)N1C[C@H]2C[C@H](C1)c1cccc(=O)n1C2,-0.6,-6.9,17.2,2.4,28.0*,9.3,-2.9
O=[N+]([O-])c1ccc(-c2nn(-c3ccccc3)cc2/C=N/n2c(-c3cccs3)n[nH]c2=S)cc1,-2.4,-1.7,-10.8,/,43.1*,-6.4,2.9
COc1ccccc1NC(=O)c1ccc(NC(=O)c2ccco2)cc1,-1.2,-4.3,19.5,6.4,-0.4,6.3,/
Cc1nn2c(N)c(C#N)cnc2c1-c1ccccc1,1.8,0.9,-0.6,9.0,-5.7,2.2,/
COc1ccc(NCC(=O)N/N=C2\CCc3ccccc32)cc1,0.2,-0.1,0.6,/,30.5*,1.4,7.3
COc1ccc(C2CC(C(C)(C)C)=NN2c2ccc(S(N)(=O)=O)cc2)cc1 (centres undefined),-4.8,-5.1,3.2,0.5,-3.7,/,/
C[C@H](CO)N1C[C@H](C)[C@@H](CN(C)C(=O)C2CCC2)Oc2ncc(C#CC3CCCC3)cc2C1=O,/,/,/,-2.6,/,/,/
C[C@@H]1CN([C@@H](C)CO)C(=O)c2cc(-c3ccccc3)cnc2O[C@H]1CN(C)C(=O)C1CCCCC1,/,/,/,0.0,/,/,/
COc1ccc(-c2cc(C(=O)Nc3ccc(S(=O)(=O)Nc4onc(C)c4C)cc3)c3ccccc3n2)cc1,1.5,-3.6,-5.0,6.1,28.8*,-3.4,65.7*
COc1ccc(Nc2ncnc3c2cnn3-c2ccccc2)cc1OC,2.6,0.4,3.9,20.3,0.6,-6.7,/
CCOc1ccc(Br)cc1S(=O)(=O)Nc1ccc(C(=O)OCC(=O)Nc2ccc(C#N)cc2)cc1,-4.5,14.2*,-9.4,-2.8,34.4*,-4.2,40.9
Cc1cc(-c2csc(NC(=O)c3cc4ccccc4o3)n2)c(C)n1C,-0.8,-2.6,12.0,-4.2,36.2*,-3.7,8.5
Cc1ccc(S(=O)(=O)N2CCCC(c3nc4c(nnn4Cc4ccc5c(c4)OCCO5)c(=O)[nH]3)C2)cc1 (centres undefined),-2.5,0.7,9.3,1.0,37.1*,-4.7,30.1
Cc1ccc(Nc2nc(C)nc3c2oc2ccccc23)cc1,-1.9,-2.7,1.4,/,-4.5,-3.7,/
COc1ccc(Cl)cc1C(=O)NNC(=S)NC(=O)c1cc(-c2ccccc2)nc2ccccc12,-5.9,5.9,18.5,-12.8,60.9*,/,5.5
Cc1ccc(-c2cc(-c3ccccc3Cl)c(C#N)c(N)n2)o1,2.3,-5.5,19.1,-2.6,68.4*,11.1,57.2*
CC(C)=CCC/C(C)=C/CNC(=O)C[C@H]1C[C@H](C(=O)N2CCCCC2)[C@@]2(CCc3ccccc3)c3[nH]c4cc(-c5ccco5)ccc4c3CCN2C1=O,/,1.7,21.2,0.6,44.5*,/,10.7
O=c1[nH]c(C2CCN(S(=O)(=O)c3ccc4c(c3)OCCO4)CC2)nc2c1nnn2Cc1c(F)cccc1Cl,-2.5,-2.2,7.3,-8.1,33.4*,0.1,30.1
Cc1ccc2cc3cc(C(=O)N(CC(=O)NC4CCCC4)c4cccc(C)c4C)sc3nc2c1,2.3,-18.2,11.7,-1.5,33.8*,-14.8,11.3
O=C1CC(c2ccco2)Cc2nc(Nc3nc(-c4ccccc4)c4ccccc4n3)ncc21 (centres undefined),1.1,-0.1,12.3,/,57.2*,10.8,31.9
